# Measurements reported in PubChem BioAssay AID743445 (Broad Institute, 2014).
# The campaign covered roughly 310,000 compounds. About 1,700 (0.55%) were called active. The sample holds actives, similar compounds and a random draw of the others, so the mix is not that of the screen. Rule as the data show it: active = inhibition above about 50%; inactive = the rest.
# Molecular target: Histone-lysine N-methyltransferase NSD2 (Homo sapiens) (UniProt O96028)
# Assay: blockers of NSD2 lysine methylation activity – biochemical, AlphaScreen, single concentration, set 2, primary screen (AID 743445)
# Settings: NSD2 peptide methylation, 120 min, at 12.5 µM, active compounds read high
# Histone-lysine N-methyltransferase NSD2 (Homo sapiens), sequence (O96028 whole entry, looked up): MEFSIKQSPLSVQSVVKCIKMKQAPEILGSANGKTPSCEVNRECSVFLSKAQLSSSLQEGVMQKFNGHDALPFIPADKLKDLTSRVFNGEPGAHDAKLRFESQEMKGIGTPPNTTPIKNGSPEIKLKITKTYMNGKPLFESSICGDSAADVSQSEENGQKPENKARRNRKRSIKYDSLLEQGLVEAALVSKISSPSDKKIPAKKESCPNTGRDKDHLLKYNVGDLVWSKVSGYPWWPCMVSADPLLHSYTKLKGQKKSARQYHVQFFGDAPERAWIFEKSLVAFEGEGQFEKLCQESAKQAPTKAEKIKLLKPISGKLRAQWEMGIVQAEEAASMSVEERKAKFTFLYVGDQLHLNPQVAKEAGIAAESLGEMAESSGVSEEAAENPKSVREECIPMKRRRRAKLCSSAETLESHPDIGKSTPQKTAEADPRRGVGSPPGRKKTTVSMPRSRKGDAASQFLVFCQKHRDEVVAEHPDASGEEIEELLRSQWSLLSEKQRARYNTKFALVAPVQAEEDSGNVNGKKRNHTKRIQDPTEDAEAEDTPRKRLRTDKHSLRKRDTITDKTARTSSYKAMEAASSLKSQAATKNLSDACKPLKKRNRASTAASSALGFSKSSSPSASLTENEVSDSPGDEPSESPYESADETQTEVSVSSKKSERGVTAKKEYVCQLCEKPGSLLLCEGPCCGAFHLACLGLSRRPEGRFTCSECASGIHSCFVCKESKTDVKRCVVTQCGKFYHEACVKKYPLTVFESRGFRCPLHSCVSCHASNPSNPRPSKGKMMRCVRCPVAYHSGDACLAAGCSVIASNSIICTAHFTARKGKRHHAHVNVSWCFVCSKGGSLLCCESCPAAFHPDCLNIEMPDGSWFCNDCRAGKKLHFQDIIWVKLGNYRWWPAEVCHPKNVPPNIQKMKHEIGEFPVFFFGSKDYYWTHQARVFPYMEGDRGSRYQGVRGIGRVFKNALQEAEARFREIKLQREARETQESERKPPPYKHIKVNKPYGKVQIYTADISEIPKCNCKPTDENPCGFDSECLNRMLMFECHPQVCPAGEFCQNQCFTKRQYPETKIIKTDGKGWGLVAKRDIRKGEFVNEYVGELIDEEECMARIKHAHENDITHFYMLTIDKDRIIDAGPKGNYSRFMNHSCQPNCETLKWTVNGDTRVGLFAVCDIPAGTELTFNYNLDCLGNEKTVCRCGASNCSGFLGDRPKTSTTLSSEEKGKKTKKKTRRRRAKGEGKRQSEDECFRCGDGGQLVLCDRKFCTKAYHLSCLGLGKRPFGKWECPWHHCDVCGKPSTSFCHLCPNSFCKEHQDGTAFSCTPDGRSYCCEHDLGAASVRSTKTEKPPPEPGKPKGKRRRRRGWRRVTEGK
row,Structure (SMILES),inhibition
1,COC(=O)/C=C/C(=O)NCc1ccco1,0.685% (inactive)
2,CCCOc1ccc(F)cc1-c1cc(C(=O)NCc2ccc(F)cc2)[nH]n1,19.4% (inactive)
3,CN(C)c1ccc(/C=N/Nc2cc(N3CCOCC3)nc(N3CCOCC3)n2)cc1,4.94% (inactive)
4,Cc1ccc(S(=O)(=O)N(C)C)cc1NC(=O)COC(=O)/C=C/c1cccs1,0.889% (inactive)
5,CC(=O)N(C1=C(Cl)C(=O)c2ccccc2C1=O)c1ccc(C(=O)O)cc1,142% (active)
6,Cn1c(=O)c2cc(NC(=O)NCCc3cccs3)ccc2n1Cc1cccc(C(F)(F)F)c1,0.114% (inactive)
7,CCN(CC)S(=O)(=O)c1ccc(N2CCOCC2)c(NC(=O)C2COc3ccccc3O2)c1 (stereo unspecified),-0.001% (inactive)
8,COc1ccc(S(=O)(=O)/N=C2\C=C(NS(=O)(=O)c3ccccc3)C(=O)c3ccccc32)cc1,116% (active)
9,CC(C)(C)CC(=O)Nc1nnc(SCC(=O)NCc2cccs2)s1,63.2% (active)
10,COc1cccc2cc(/C(C)=N/NC(=O)c3ccco3)oc12,-1.2% (inactive)
11,Cc1cccc(N2C(=O)c3cccnc3C2=O)c1,-1.99% (inactive)
12,O=[N+]([O-])c1ccccc1NCc1ccc(Cl)cc1,7.1% (inactive)
13,CCc1nc2ccc(C(=O)NCCNC(C)=O)cn2c1N(CC)Cc1cccc(Br)c1,1.25% (inactive)
14,CC(=O)CC(CC(=O)NC1CCCCC1)c1ccccc1 (stereo unspecified),-4.05% (inactive)
15,Cc1ccc(C(=O)C2CCN(CC(=O)NCCC(C)C)CC2)cc1,-1.14% (inactive)
16,COc1cccc(-c2ccc3c(c2)N(Cc2ccccc2OC)C(=O)C(C)S3)c1 (stereo unspecified),-0.375% (inactive)
17,CC(C)(C)c1ccc(CSc2nnc(-c3cccs3)o2)cc1,-3.66% (inactive)
18,CS(=O)(=O)N(CC(=O)NCc1ccco1)c1ccc2c(c1)OCO2,65.1% (active)
19,O=C1C=C(NS(=O)(=O)c2ccccc2)C(=O)c2ccccc21,16.2% (inactive)
20,Cc1cc(=O)[nH]c(N/N=C/c2c(C)nn(-c3ccccc3Cl)c2Cl)n1,69.3% (active)
21,O=C(CN1CCC(NC(=O)NCc2ccccc2)CC1)Nc1ccc2c(c1)OCCO2,-3.14% (inactive)
22,CCC(=O)N1CCc2cc(S(=O)(=O)CCC(=O)N3CCN(c4ccccc4F)CC3)ccc21,-2.83% (inactive)
23,CCN(CC)S(=O)(=O)c1ccc(N2CCN(C)CC2)c(NC(=O)Nc2ccccc2F)c1,78.4% (active)

row,Structure (SMILES),inhibition
1,O=C(CSc1nc2sc3c(c2c(=O)n1-c1ccccc1)CCCC3)NN=Cc1ccc(OCc2ccccc2)cc1,6.16% (inactive)
2,Cc1cccc(NC(=O)CSCC(=O)Nc2nnc(C3CC3)s2)c1,1.4% (inactive)
3,COC(=O)c1cc(S(=O)(=O)N2CCN(c3ccccc3C)CC2)cn1C,7.47% (inactive)
4,CCc1nc2ccc(C(=O)NCc3ccc(OC)cc3)cn2c1N(CC)Cc1cccc(Br)c1,-0.31% (inactive)
5,Cc1cccc(OCCC(=O)Nc2ccccc2C(N)=O)c1,93.5% (active)
6,Nn1c(SCC(=O)Nc2ccc(S(N)(=O)=O)cc2)nnc1-c1n[nH]c2c1CCC2,-3.92% (inactive)
7,CC(=O)c1ccc(Nc2nc(C(N)c3ccccc3)cs2)cc1 (stereo unspecified),-2.82% (inactive)
8,CCN1CCCC1CNC(=O)c1ccc2c(c1)NC(=O)/C(=C\c1ccccc1F)S2 (stereo unspecified),21.8% (inactive)
9,CC(C)Nc1nc(NCCOc2ccccc2Cl)c2sccc2n1,2.58% (inactive)
10,Cc1occc1C(=O)N/N=C/c1ccc(-c2cccc([N+](=O)[O-])c2)o1,1.62% (inactive)
11,CCC1(C)N(O)C(C)(C)C(c2ccc(OC)cc2)=[N+]1[O-] (stereo unspecified),-2.21% (inactive)
12,CCN(CC)c1ccc(NC(=O)c2ccc(Cl)nc2)cc1,2.22% (inactive)
13,COc1ccc(CCc2nc(-c3cccs3)no2)cc1,-6.21% (inactive)
14,COc1cc(NC(=O)c2cc(-c3ccc(F)cc3OC(C)C)n[nH]2)cc(OC)c1OC,-1.66% (inactive)
15,CN(CC(=O)Nc1ccc(F)cc1)C(=O)c1ccc(-c2ccc(Cl)cc2)o1,-0.366% (inactive)
16,Cc1ccccc1NC(=O)Cn1nnc(-c2ccccc2F)n1,-1.41% (inactive)
17,COC(=O)[C@H](Cc1ccccc1)NC(=O)Nc1ccc(OC)cc1,-1.09% (inactive)
18,CCNC(=O)C1(C)CCCN(C(=O)c2ccc3ccccc3n2)C1 (stereo unspecified),104% (active)
19,C=CCn1c(SCC(N)=O)nnc1-c1ccccc1OC,-2.46% (inactive)
20,COc1ccc(N2CCN(CCNS(=O)(=O)c3ccc(C(C)(C)C)cc3)CC2)cc1,9.53% (inactive)
21,CC(=O)c1c(C)[nH]c(C(=O)NCCCN2CCCC2)c1C,7.16% (inactive)
22,COC(=O)c1nc(NC(=O)c2ccccc2)n[nH]1,64.1% (active)
23,O=C(Nc1ccc(C(=O)O)c(O)c1)c1ccccc1,-0.136% (inactive)

row,Structure (SMILES),inhibition
1,CC(=O)NC(c1ccccc1)c1nc(-c2cccc(C(C)C)c2)cs1 (stereo unspecified),3.74% (inactive)
2,CN1CCN(c2ccc(S(=O)(=O)N3CCCCC3)cc2NC(=O)Cc2ccccc2F)CC1,1.27% (inactive)
3,O=C(CSc1nnc(COc2ccccc2)n1-c1ccc(Cl)cc1)Nc1ccc2c(c1)OCO2,-1.07% (inactive)
4,COc1cc(NC(=O)COC(=O)c2ccc([N+](=O)[O-])s2)cc(OC)c1OC,72.8% (active)
5,Cc1ccc(NC(=O)Cc2cccc(F)c2)c(S(=O)(=O)N2CCOCC2)c1,-1.61% (inactive)
6,Cc1ccc(CSc2nnc(SCC(=O)NN=Cc3cc(Br)ccc3F)s2)cc1,-1.85% (inactive)
7,Cc1cc(C)cc(C(=O)NCCN2CCOCC2)c1,4.87% (inactive)
8,C=CCn1c2c(c3ccccc31)CCC2,1.47% (inactive)
9,COc1ccc(S(=O)(=O)NC(C)C)cc1C(=O)NC1CCCCC1,0.027% (inactive)
10,COc1ccc(CNC(=O)c2nnn(CC(=O)Nc3cc(C)cc(C)c3)c2N)cc1,0.097% (inactive)
11,CCc1nc2c(OCCOc3ccccc3)cccn2c1N(C=O)Cc1ccc(OC)cc1,-1.53% (inactive)
12,Cc1ccc(C(=O)N(Cc2ccccn2)CC2CCCO2)cc1 (stereo unspecified),-6.08% (inactive)
13,Cc1ccc(-c2nnc(SCC(=O)Nc3ccc(Oc4ccccc4)cc3)n2Cc2ccco2)cc1,0.417% (inactive)
14,CN(CCOc1ccccc1)Cc1nc2cc(Cl)ccc2c(=O)[nH]1,-1.91% (inactive)
15,CCOc1ccc(-n2c(SCC(=O)Nc3cc(C)c(NC(=O)c4ccccc4)cc3OC)nnc2-c2cccc(Cl)c2)cc1,1.66% (inactive)
16,OC[C@@H]1CN(Cc2cccs2)C[C@H](n2cnc3c(NC4CCCC4)ncnc32)O1,-1.52% (inactive)
17,O=C(NC1CCCCC1)c1ccc(-c2ccc(Cl)cc2)o1,-1.75% (inactive)
18,O=C(Nc1ccccc1)N1CCN(Cc2nc3ccccc3c(=O)[nH]2)CC1,-3.56% (inactive)
19,COc1ccc(CCNC(=O)CSc2nc3c([nH]2)c(=O)n(C)c(=O)n3C)cc1,-8.19% (inactive)
20,O=C1C(Cl)=C(Oc2ccccc2)C(=O)c2ccccc21,101% (active)
21,CCOc1ccc(C(c2c(C)[nH][nH]c2=O)c2c(C)[nH][nH]c2=O)cc1OCC,10.6% (inactive)
22,O=C(/C=C/c1ccc(Cl)cc1Cl)NCc1ccco1,57.4% (active)
23,COc1cccc(N2CCN(CC(=O)N(C)Cc3ccc(F)cc3)CC2)c1,2.97% (inactive)

row,Structure (SMILES),inhibition
1,CC1(Oc2ccc(Cl)cc2)CCN(Cc2csc3ccccc23)C1 (stereo unspecified),-2.85% (inactive)
2,CCOc1ccc(C(CC(=O)O)NC(=O)C23CC4CC(CC(C4)C2)C3)cc1OC (stereo unspecified),73.2% (active)
3,Cc1ccccc1NC(=O)CCOc1ccccc1,-2.79% (inactive)
4,CCOC(=O)C1(Cc2ccccc2)CCN(Cc2cn(C(C)=O)c3ccccc23)CC1,3.51% (inactive)
5,CCOC(=O)c1nnn(-c2nonc2OC)c1-c1ccccc1,113% (active)
6,COC(=O)c1nc(NC(=O)c2ccc(C(C)(C)C)cc2)n[nH]1,-1.33% (inactive)
7,Cc1nc([N+](=O)[O-])cn1CC(=O)Nc1ccc(Cl)cc1,-0.868% (inactive)
8,Cc1ccc(-c2nc(C3CCCN(S(=O)(=O)c4ccc(Br)s4)C3)no2)cc1 (stereo unspecified),-7.73% (inactive)
9,Cc1[nH]n(-c2ccccc2)c(=O)c1N=Nc1ccccc1C(=O)N1CCCCC1,56.8% (active)
10,COc1ccc(OC)c(NC(=O)CCN2CCC(C)CC2)c1,0.958% (inactive)
11,CCc1ccc(NC(=O)Cn2nnc(C(=O)NCc3ccc(OC)cc3)c2N)cc1,-10.9% (inactive)
12,CCOC(=O)c1c(C)[nH]c(C(=O)NCCN2CCOCC2)c1C,74.8% (active)
13,CCN(CC)CCCNC(=O)c1cc(-c2cccc(Cl)c2)on1,63.4% (active)
14,Cc1ccc(Nc2ncnc3c2cnn3C)c(C)c1,-0.415% (inactive)
15,CCOC(=O)CCCNC(=O)COC(=O)/C=C/c1ccc2c(c1)OCO2,-2.71% (inactive)
16,O=C(CSc1nc2ccccc2nc1N1CCCCC1)N1CCN(S(=O)(=O)c2cccc([N+](=O)[O-])c2)CC1,-12% (inactive)
17,O=C(CSc1nc2ccccc2s1)N=Nc1c(O)[nH]c2ccccc12,2.59% (inactive)
18,O=C(CN1CCOCC1)N/N=C/c1ccc(-c2ccc(Br)cc2)o1,4.03% (inactive)
19,CCOc1ccc(Oc2c(Cl)cnn(-c3ccc(C)cc3)c2=O)cc1,-2.84% (inactive)
20,COc1ccc(-n2c(COc3ccccc3)nnc2SCC(=O)Nc2ccc3c(c2)OCO3)cc1,-0.703% (inactive)
21,COc1ccc(-c2ccc(C(=O)NC(C)C)c3occc23)c(C)c1,-1.69% (inactive)
22,CN(C)C(=O)N1CCN(C(=O)[C@@H](Cc2ccccc2)NC(=O)[C@H]2O[C@@H](n3ccc(N)nc3=O)[C@H](O)[C@@H]2O)CC1,-3.38% (inactive)
